Screening results deposited in PubChem BioAssay by National Center for Advancing Translational Sciences (NCATS).
Cycloheximide cs: counter-screen for Shiga toxin inhibitors: cycloheximide protein synthesis inhibition. max response, %. cell reporter, cycloheximide protein synthesis inhibition counterscreen. 300,000 compounds, 12% hits; in the data active = max response mostly above about 13%, no sharp cut-off; inactive = mostly below about 14%; also: read at 38.3 µM for the half of the compounds with a filed dose; 0% is about no effect
Shiga inhibitor: blocks Shiga toxin action in Vero cells; inhibition, % at 38.7 µM; 290,000 compounds, 9.2% hits; Vero cells, Shiga toxin protein synthesis inhibition reporter; AID 2315; in the data active = inhibition mostly above about 28%, no sharp cut-off; inactive = mostly below about 43%; also: 0% is about no effect
LmPK inh: inhibitors of Leishmania mexicana pyruvate kinase. Q27686. purified LmPK, Kinase-Glo ATP luminescence, 1 h. Potency, µM (series often up to 57.5 µM), without a hit: top-dose activity change, negative = inhibition, usual class: inhibitors. 290,000 compounds, 0.37% hits; also: potency is read from the fitted curve at half-maximal effect; % is scaled to controls: 0 for no effect and ±100 for the full control effect
Target sequence (Q27686 whole entry, looked up): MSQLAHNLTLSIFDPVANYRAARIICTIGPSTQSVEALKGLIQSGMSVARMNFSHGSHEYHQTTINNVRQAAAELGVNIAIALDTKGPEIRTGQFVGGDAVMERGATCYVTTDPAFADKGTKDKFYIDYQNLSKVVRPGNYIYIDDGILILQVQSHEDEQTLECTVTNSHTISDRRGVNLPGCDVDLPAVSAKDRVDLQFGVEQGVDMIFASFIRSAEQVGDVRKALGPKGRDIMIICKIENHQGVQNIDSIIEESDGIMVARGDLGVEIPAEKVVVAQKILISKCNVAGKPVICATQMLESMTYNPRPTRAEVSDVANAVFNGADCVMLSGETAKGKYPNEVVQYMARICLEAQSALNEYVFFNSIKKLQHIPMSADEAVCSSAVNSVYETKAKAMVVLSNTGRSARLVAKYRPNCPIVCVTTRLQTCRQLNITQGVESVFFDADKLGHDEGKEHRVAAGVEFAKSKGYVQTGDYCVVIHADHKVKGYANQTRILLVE
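qHTS format; LmPK 0.1 nM; substrates PEP 0.5 mM and ADP 0.1 mM. One-hour room-temperature incubation, then coupled luciferase luminescence; 0.5 nM enzyme wells mark activation.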
NS1 inh: influenza NS1 inhibition; Potency, µM (highest dose often 46.1 µM), without a hit: at the highest dose activity, positive = more growth; AID 2326; 270,000 compounds, 0.4% hits; calls by dose curve; also: potency is read from the fitted curve at half-maximal effect; actives are rising curves; nearly all actives have a fitted effect of over 50% in size
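Read-out: OD600 growth recovery of NS1-expressing budding yeast. Cells grown overnight at 30C in -URA glucose medium, washed, resuspended and diluted 1:100 in 2% galactose assay medium, pH 6.0. Same strain lacking NS1 served as positive control.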
FBPA Giardia inh: inhibitors of Giardia lamblia fructose-1,6-bisphosphate aldolase; Potency, µM (titrated, usually from 59.6 µM), inactives show top-dose activity, negative = inhibition, actives largely listed as inhibitors; 290,000 compounds, 0.71% hits; A8B2U2; purified Giardia FBPA; AID 2451; also: potency is read from the fitted curve at half-maximal effect; % is scaled to controls: 0 for no effect and ±100 for the full control effect; nearly all actives have a fitted effect of over 55% in size
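40 nM FBPA preincubated 10 min at RT with compound (up to 57.5 uM final), then substrate plus GAPDH/TPI/NAD/arsenate coupling and diaphorase/resazurin added. Fluorescence read after 20 min at RT, 525/598 nm.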
An asterisk follows results filed as active; u = inconclusive; x = no result shown. Rows were chosen to be rich in hits. Some 14% of all compounds tested hit in one or more screens of this group. Unless noted, calls follow the shape of the dose curve; as a rule, active = well fitted curve in the direction sought with a large enough effect; inconclusive = small, poorly fitted or top-dose-only effect, or another doubt; inactive = no such curve, though single readings can be large; an effect the other way counts as inactive or inconclusive.

SMILES	Cycloheximide cs	Shiga inhibitor	LmPK inh	NS1 inh	FBPA Giardia inh
Cn1cccc1/C=N/NC(=O)c1ccncc1	3	-7	-1%	0%	0%
COc1ccc(-c2nn(-c3ccccc3)cc2/C=N/NC(=O)c2ccc3c(c2)OCO3)cc1	14	59	2%	5%	0%
Oc1ccc(NC(=S)Nc2ccc(F)cc2)cc1	9	36	-4%	-7%	-28%
CCc1ccc2nc(N(CCCN(C)C)C(=O)c3ccc(S(=O)(=O)N4CCCc5ccccc54)cc3)sc2c1	-1	-6	-1%	6%	-25%
O=C(CCc1nnc(CCCCc2ccccc2)o1)N1CCCC(O)C1 (stereo unspecified)	13*	38	0%	-5%	5%
CCCCN(c1ccccc1)c1ncnc2c1cnn2C	x	x	x	-22%	x
CC1CCCN(CCCOc2ccc(Br)cc2Cl)C1 (stereo unspecified)	22*	41*	-1%	-4%	u
O=C(NNC(=O)c1cc2ccccc2oc1=O)c1ccccc1	20*	62*	-10%	-21%	-5%
COc1ccccc1N=c1sc2ccccc2n1C	13*	3	3%	9%	-3%
O=[N+]([O-])c1cccc(-c2cnc3ccccc3n2)c1	24*	63*	-8%	3%	1%
O=S(=O)(c1ccc(F)cc1)N1CCN(CC2CC3C=CC2C3)CC1 (stereo unspecified)	-3	-4	2%	-2%	u
Cn1c(CNc2ccc(Cl)cc2)nc2ccccc21	31*	110*	-21%	-22%	-11%
Cc1nn(-c2ccccc2)c(Cl)c1C(=O)NCC(C)C	-1	1	4%	-11%	1%
O=C(NC1CCS(=O)(=O)C1)Oc1ccccc1 (stereo unspecified)	-6	-22	-1%	-2%	2%
C=CCc1cccc(/C=N/NC(=O)c2ccccc2Br)c1O	10	50*	8%	x	u
COc1cc(/C=C2\Oc3cc(O)ccc3C2=O)ccc1O	51*	70*	-16%	-1%	12%
CC(C)c1ccc(OCc2ccc(C(=O)N3CCN(c4ccccn4)CC3)cc2)cc1	30*	170	0%	-71%	4%
CCOC(=O)c1c(C)[nH]c(N=Nc2ccc(OC)cc2)c1C	35*	85*	2%	-49%	-21%
Cn1cc(CN2CCN(Cc3ccccc3)CC2)c(-c2cccc(Cl)c2)n1	-2	-15	4%	0%	0%
CS(=O)(=O)c1nc(S(=O)(=O)c2ccc(Cl)cc2)c(NCCCn2ccnc2)s1	2	-3	0%	-8%	x
CC1CCN(C(=O)CCNS(=O)(=O)c2ccc(Cl)cc2)CC1	-5	-10	2%	-15%	-1%
COc1cc(C=O)ccc1OCC(=O)Nc1ccc2c(c1)OCO2	20*	44*	0%	-3%	x
CCOC(=O)c1sc(N(C)C)nc1-c1ccccc1	-4	-3	1%	-2%	6%
COc1ccc(NC(=O)CSc2nc(N)c3cc4c(nc3n2)CC(C)(C)OC4)cc1	-2	1	3%	5%	0%
O=C(/C(N=Nc1cccc(C(F)(F)F)c1)=C(/O)c1cccs1)C(F)(F)F	35*	66*	-1%	-59%	-7%
SMILES	Cycloheximide cs	Shiga inhibitor	LmPK inh	NS1 inh	FBPA Giardia inh
O=C(Nc1cc(Cl)ccc1-n1cncn1)c1ccc([N+](=O)[O-])s1	19*	-23	-8%	-105%	x
O=C(NCCOc1ccccc1)c1cc(S(=O)(=O)N2CCOCC2)ccc1F	-6	-11	-3%	-5%	x
CC(=O)Nc1cccc(NC(=O)CSc2nnnn2C)c1	-4	-9	-10%	1%	0%
CCOC(=O)C1CCCN(C(=O)Cn2ncc3c([nH]c4ccc(C)cc43)c2=O)C1 (stereo unspecified)	-2	10	2%	-4%	0%
O=C1CSC(c2cn(-c3ccccc3)nc2-c2ccccc2)N1Cc1ccco1 (stereo unspecified)	19*	35	-2%	-58%	-6%
NC[C@@H](O)CSCc1ccc(Cl)cc1	x	x	x	-9%	x
Cc1cc(C)n(-c2ccc(C(=O)Nc3nnc(C4CC4)s3)cc2)n1	1	-1	-2%	-1%	-2%
NNS(=O)(=O)c1cc(C(=O)O)cc(C(=O)O)c1	x	x	x	-7%	x
O=C1NC(=O)C(=Cc2ccc3ccccc3c2)C(=O)N1	-3	-6	-1%	8%	-24%
Cc1ccc(C(=O)COC(=O)c2ccc(-c3cnc4ccccc4n3)cc2)cc1C	14*	-5	-2%	17%	5%
COc1c(OC)c2occc2c2oc(=O)ccc12	x	x	x	x	-8%
O=C(Nc1ccccc1OC(=O)c1ccc(Cl)cc1)c1ccc(Cl)cc1	37*	34*	-1%	-3%	3%
COc1ccc(OC)c(C(=O)Cn2nnc3ccccc3c2=O)c1	-3	-5	-2%	7%	1%
CCCC[C@@H]1C[C@H]1C(NC(=O)c1cccs1)c1ccc(-c2ccccc2)cc1 (stereo partly specified)	x	x	x	x	-1%
CCOC(=O)c1ccc(NS(=O)(=O)N2CCCCCC2)cc1	32*	74*	2%	-30%	0%
COC(=O)[C@@H](Cc1c[nH]c2ccccc12)NC(=O)C1CCCN(S(=O)(=O)c2ccc(C)cc2)C1 (stereo partly specified)	-5	-15	1%	5%	1%
CCc1ccc(OCC(=O)O/N=C(\N)c2cccnc2)cc1	32*	44*	1%	-2%	4%
COc1ccc(NC(=O)CN2CCN(Cc3ccc4c(c3)OCO4)CC2)cc1OC	-4	21	-24%	13%	18µM*
c1ccc2c(Nc3nnc(-c4ccncc4)s3)cccc2c1	48*	34*	-4%	0%	-6%
CN(C)c1ccc(/C=N/n2ncc3ccccc32)cc1	39*	98*	-24%	-10%	8%
Cc1nc(-c2ccc(S(=O)(=O)N3CCOCC3)cc2)cs1	-1	-2	-10%	7%	x
Cc1ccc(NC(=O)c2ccc(-n3cccn3)c([N+](=O)[O-])c2)cc1	21*	22	-2%	-26%	u
Cc1ccc(NCc2nc3ccccc3n2C)c(C)c1	23*	45*	-22%	-6%	13%
COc1ccc(NC(=O)NC2(C(=O)N3CCCCC3)CCCCC2)cc1	2	-5	-1%	-1%	5%
O=C(O)/C=C\C(=O)Nc1cccc(NC(=O)c2ccccc2)c1	22*	52	3%	7%	-6%
SMILES	Cycloheximide cs	Shiga inhibitor	LmPK inh	NS1 inh	FBPA Giardia inh
O=[N+]([O-])c1ccc2nc(-c3ccccc3)[nH]c2c1	42*	25	u	-21%	-19%
O=C(CSCCO)Nc1ccc(C2CCCCC2)cc1	48*	97*	1%	-40%	-5%
Cc1ccccc1Nc1nc(-c2sc(NC(=O)c3ccc([N+](=O)[O-])cc3)nc2C)cs1	16*	39	-2%	6%	-14%
O=C(N/N=C/c1cn(-c2cccs2)nc1-c1ccccc1)c1ccccc1Br	25*	55	1%	17%	-4%
O=C(CCN1CCOCC1)NCC(=O)Nc1ccc(Br)cc1C(=O)c1ccccc1	-1	-17	-2%	-1%	7%
CCC[C@H](N[C@@H](C)C(=O)N1[C@@H]2CCCC[C@H]2C[C@H]1C(=O)O)C(=O)OCC	-5	23	x	x	-1%
